High-throughput results deposited in PubChem BioAssay by National Center for Advancing Translational Sciences (NCATS).
Compounds with a hit are over-represented: about 7.9% of the library has one in this group of screens.
SW480 rerep: DNA re-replication induction in SW480 cells; SW480 DNA re-replication, Hoechst DNA content imaging, 48 h; Potency, µM (doses to about 46.1 µM), hits mostly activators; 1.8% of 340,000 active; AID 624297; further: nearly all actives have a fitted effect of over 55% in size
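Treated cells incubate 48 hr (37 C, 5% CO2), are stained 40 min with Hoechst, and nuclear fluorescence is enumerated; a rise in nuclei with high DNA signal marks re-replication.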
KB-V1 MDR tox: kills drug-selected multidrug resistant KB-V1 cells | KB-V1 MDR cells viability, CellTiter-Glo, 72 h | 3.4% of 400,000 active | AID 1347076 | Potency, µM (series often up to 46.1 µM), actives largely listed as cytotoxic; further: nearly all actives have a fitted effect of over 60% in size
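Following 72 h at 37 degrees C with compound, KB-V1 cell viability was read by CellTiter-Glo luminescence, medium being phenol-red-free DMEM plus 10% FBS; concentration-response parameters came from normalized, curve-fitted qHTS data.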
HT1080NT lethal: kills 2HG-producing HT-1080-NT fibrosarcoma cells; HT-1080-NT fibrosarcoma viability, CellTiter-Glo ATP luminescence, 48 h; Potency, µM (titrated, usually from 46.1 µM), hits mostly cytotoxic; 1.6% of 360,000 active; AID 686970;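 further: NT is the 2HG producing partner of a matched IDH1 knockdown line; nearly all actives have a fitted effect of over 55% in size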
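HT-1080-NT; 750 cells/well; 5% FBS RPMI; 48 h compound, 37 degrees C; CellTiter-Glo luminescence; curve fitting and curve-class assignment.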
MCF10A rerep: DNA re-replication induction in MCF 10a cells; MCF 10A DNA re-replication, Hoechst nuclear intensity, 48 h; Potency, µM (doses to about 46.1 µM), usual class: activators; 2.9% of 350,000 active; AID 624296; further: nearly all actives have a fitted effect of over 50% in size
KB-3-1 tox: kills parental KB-3-1 adenocarcinoma cells. KB-3-1 viability, CellTiter-Glo ATP luminescence, 72 h. 1.4% of 400,000 active. Potency, µM (top dose mostly 46.1 µM), most hits filed as cytotoxic. AID 1347075; further: nearly all actives have a fitted effect of over 60% in size
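Cytotoxicity measured as CellTiter-Glo luminescence after 72 h at 37 C. Compound titrations were pinned onto drug-naive KB-3-1 parental adenocarcinoma cells grown in DMEM with 10% FBS, and normalized data fitted to concentration-response curves.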
HT1080 IDH1KD tx: toxicity to HT-1080 IDH1 knockdown cells (counter line); 2% of 360,000 active; Potency, µM (series often up to 46.1 µM), hits mostly cytotoxic; HT-1080 IDH1 knockdown viability, ATP luminescence, 48 h
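IDH1KD HT-1080 cells, 750/well, RPMI + 5% FBS; compound pinned after 2 h settling; 48 h, 37 °C; CellTiter-Glo luminescence; % activity normalised to DMSO and no-cell wells; curves fitted, classed by r2 and efficacy.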
Hits are given with their value; - = inactive; ? = inconclusive; . = no result given; [ ] = remark or other dose. The call rests on the fitted dose curve; in most records, active means well fitted curve in the direction sought with a large enough effect; inconclusive means small, poorly fitted or top-dose-only effect, or another doubt; inactive means no such curve, though single readings can be large; an effect the other way counts as inactive or inconclusive.

SMILES | SW480 rerep | KB-V1 MDR tox | HT1080NT lethal | MCF10A rerep | KB-3-1 tox | HT1080 IDH1KD tx
Cc1ccc2c3c1C(=O)C(=O)N3C(C)(C)CC2C (stereo not given) | ? | - | - | 26µM | - | -
Cc1cccc(NC(=O)CN2CCN(C(=O)CNC(=O)c3ccc(-c4ccccc4)cc3)CC2)c1C | . | ? | ? | . | - | 10.3µM
O=C1S/C(=C/c2ccc(N3CCOCC3)o2)C(=O)N1Cc1c(F)cccc1Cl | ? | - | - | ? | - | -
COc1ccc(-c2onc(C)c2-c2cnn(-c3ccccc3)c2)c(O)c1C | ? | - | - | ? | - | -
CCOc1ccc(CCNC(=O)c2ccc3c(c2)nc2n3CCOC2)cc1OCC | . | - | . | . | - | .
CC1(C)CC(=O)C(N=Nc2ccc3ncsc3c2)=C(O)C1 | - | - | - | - | - | -
Cc1nn(-c2ccccc2)c2sc(C(=O)N(CC(=O)NC(C)(C)C)Cc3ccco3)cc12 | - | ? | ? | 18µM | ? | ?
Cc1ccc(CCNC(=O)c2c(C)nn(-c3ccc(F)cc3)c2-n2cccc2)cc1 | . | 5.8µM | . | . | 3.3µM | .
COc1ccc(-c2cn3nc(N4CCC(C(=O)Nc5cc(Cl)ccc5OC)CC4)sc3n2)cc1 | . | - | . | . | - | .
COCCCn1c(SCC(=O)Nc2ccc(F)cc2)nc2c(sc3ccccc32)c1=O | . | - | . | . | - | .
O=C(Nc1cc(Cl)cc(Cl)c1)N[C@@H]1CC[C@@H](CCNS(=O)(=O)c2cccc(F)c2)O[C@@H]1CO | . | - | 18.4µM | . | ? | ?
COCc1cc(C)nc(OCC(=O)N/N=C/c2ccc(OC)c(OC)c2)c1C#N | - | - | - | ? | - | -
O=c1oc2ccccc2n1CCCOc1ccccc1Cl | . | - | . | . | - | .
CCn1c(-c2cc3c(C(F)(F)F)nn(C)c3s2)n[nH]c1=S | - | 10µM | - | - | ? | -
Cc1ccc(C#N)c(SCc2ccccc2[N+](=O)[O-])n1 | - | - | - | - | - | -
COc1ccc(OC)c(CCNC(=O)c2c(C)nn(-c3ccc(F)cc3)c2-n2cccc2)c1 | . | 12µM | . | . | ? | .
CCC(c1ccc(O)cc1)C(CC)c1ccc(O)cc1 (stereo not given) | ? | ? | ? | ? | - | ?
CCNC(=S)N=Nc1c(O)[nH]c2ccc(C(C)C)cc12 | - | 3.7µM | - | - | - | -
CCCc1cc(=O)[nH]c(Nc2ccccc2O)n1 | . | - | . | . | - | .
COc1ccc2c(C)c(CC(=O)NCc3ccc(C)cc3)c(=O)oc2c1OC | . | ? | . | . | - | .
COc1ccc(C(=O)N2CC(=O)Nc3ccc(C)cc3C2c2ccc(F)cc2)c(OC)c1 (stereo not given) | . | - | . | . | - | .
COc1ccc(OC)c(NS(=O)(=O)c2ccc(SC)cc2)c1 | 13µM | 4.1µM | ? | 13µM | 7.3µM | ?
CSc1ccc(C(=O)C2CCCN(C(=O)CCc3c(C)nn(C)c3C)C2)cc1 (stereo not given) | - | . | 13µM | - | . | ?
CN1CCN(C(=O)CN(Cc2ccc(Cl)cc2)S(C)(=O)=O)CC1 | - | - | - | - | - | -[9.24 µM]
Cc1oc(-c2ccc(Cl)cc2)cc1C(=O)N1CCC1(C)C(=O)O (stereo not given) | . | - | - | . | - | -
SMILES | SW480 rerep | KB-V1 MDR tox | HT1080NT lethal | MCF10A rerep | KB-3-1 tox | HT1080 IDH1KD tx
O=C(NCc1ccc2c(c1)CCN2C(=O)c1ccc(F)cc1)c1ccco1 | . | - | . | . | - | .
c1coc(CNc2c3c(nc4ccccc24)CCC3)c1 | ? | ? | - | 18µM | ? | -
COc1ccc(CN(C)C(=O)c2cc(S(=O)(=O)NCc3ccccc3)ccc2C)c(OC)c1 | - | - | - | - | - | -
Cc1cc(N2CCC(C)CC2)nc2ccc(NC(=O)Cc3c(F)cccc3Cl)cc12 | . | - | . | . | - | .
O=C1C(Cl)=C(O)C2(Cl)C(Cl)=C(Cl)C12Cl (stereo not given) | - | ? | - | ? | - | -
O=C(C1CCCN(S(=O)(=O)c2ccc(Br)s2)C1)N1CCN(c2ccccc2F)CC1 (stereo not given) | . | ? | . | . | - | .
